According to PubChem BioAssay (NCI):
Compounds without any hit were thinned out: in the full panel of roughly 83,000, 20% have a hit.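 Treatment: one concentration, 48 hours, 96-well format. Scoring: percent growth, with anything below 10 considered active.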 Values without a mark were called inactive. Calls of active or inactive are those of the source.

Key:
Test in all cases: NCI-60 one-dose screen, 48 h (100 = growth as untreated, 0 = no growth, -100 = all killed)
SK-MEL-2 melanoma = conditions: 10 µM unless noted
EKVX NSCLC = conditions: 10 µM unless noted
SN12C renal = conditions: 10 µM unless noted
UO-31 renal = conditions: 10 µM unless noted
TK-10 renal = conditions: 10 µM unless noted
ACHN renal = conditions: 10 µM unless noted
CAKI-1 renal = conditions: 10 µM unless noted
A498 renal = conditions: 10 µM
HL-60(TB) leukemia = conditions: 10 µM unless noted
CCRF-CEM leukemia = conditions: 10 µM unless noted
MOLT-4 leukemia = conditions: 10 µM unless noted
SR leukemia = conditions: 10 µM unless noted
RPMI-8226 leukemia = conditions: 10 µM unless noted
OVCAR-8 ovarian = conditions: 10 µM unless noted
OVCAR-5 ovarian = conditions: 10 µM unless noted
OVCAR-4 ovarian = conditions: 10 µM unless noted
SK-OV-3 ovarian = conditions: 10 µM unless noted
IGROV1 ovarian = conditions: 10 µM unless noted
OVCAR-3 ovarian = conditions: 10 µM unless noted
HS 578T breast = conditions: 10 µM unless noted

Row | SMILES | growth (SK-MEL-2 melanoma) | growth (EKVX NSCLC) | growth (SN12C renal) | growth (UO-31 renal) | growth (TK-10 renal) | growth (ACHN renal) | growth (CAKI-1 renal) | growth (A498 renal) | growth (HL-60(TB) leukemia) | growth (CCRF-CEM leukemia) | growth (MOLT-4 leukemia) | growth (SR leukemia) | growth (RPMI-8226 leukemia) | growth (OVCAR-8 ovarian) | growth (OVCAR-5 ovarian) | growth (OVCAR-4 ovarian) | growth (SK-OV-3 ovarian) | growth (IGROV1 ovarian) | growth (OVCAR-3 ovarian) | growth (HS 578T breast)
1 | CC[C@H](C)[C@H](NC(=O)C12C3C4C1C1C2C3C41NC(C)=O)C(=O)N(C)[C@H](C[C@@H](OC(C)=O)c1nc(C(=O)N[C@@H](Cc2ccccc2)C[C@H](C)C(=O)OC)cs1)C(C)C (stereo not given in full) | 49.2% | 38.6% | 25.6% | 59.8% | 62% | 36.6% | 74.1% | -10.4% (active) | -13.3% (active) | 12.2% | 17.7% | 16.6% | 2.37% (active) | 17% | 47.8% | 38.7% | 48.5% | 31.1% | -33.8% (active) | 18.6%
2 | CC[C@H](C)[C@H](NC(=O)C12CC(NC(C)=O)(C1)C2)C(=O)N(C)[C@H](C[C@@H](OC(C)=O)c1nc(C(=O)N[C@@H](Cc2ccccc2)C[C@H](C)C(=O)OC)cs1)C(C)C | 48.8% | 38.3% | 30.9% | 59% | 50.4% | 43.8% | 63.5% | -14.8% (active) | -10.1% (active) | 12.2% | 21.4% | 20.8% | 6.56% (active) | 17.2% | 44% | 43.3% | 27% | 35.4% | -42.3% (active) | 15.8%
3 | COc1cc(/C=C/[N+](=O)[O-])c([N+](=O)[O-])cc1OC | -6.72% (active) | 65.9% | 22% | -49.5% (active) | -18.3% (active) | -46.4% (active) | -50% (active) | 109% | -7.54% (active) | 5.8% (active) | 7.83% (active) | 12.6% | 4.37% (active) | 17% | -3.45% (active) | 6.43% (active) | 103% | -15.6% (active) | -91.7% (active) | 11.8%
4 | O=C(O)C(O)C(O)C1[O][Sb]([c]2ccc([N+](=O)[O-])cc2)[O]C1CO (stereo not given) | 115% | 105% | 90.4% | 96.4% | 98.4% | 101% | 102% | 83.6% | 92.8% | 98.5% | 98.2% | 102% | 99.2% | 105% | 103% | 112% | 129% | 111% | 114% | 93.8%
5 | C[C@]12CCc3sc(NCCc4ccccc4)nc3C1=CC[C@@H]1[C@@H]2CC[C@]2(C)C(=O)CC[C@@H]12 | 92.1% | 92.4% | 68.5% | 50.4% | 91.3% | 73.8% | 73.5% | 86.9% | 1.45% (active) | 8.44% (active) | 4.71% (active) | 0.916% (active) | -5.28% (active) | 72.1% | 100% | 74.2% | 112% | 88% | 6.41% (active) | 75.5%
6 | COC(=O)[C@@H](C)C[C@H](Cc1ccccc1)NC(=O)c1csc([C@@H](C[C@H](C(C)C)N(C)C(=O)[C@@H](NC(=O)[C@H]2CCCCN2C)C2CC2)OC(C)=O)n1 | 5.26% (active) | 42.3% | 43.5% | 39% | 38.6% | 19.6% | 36.9% | 2.41% (active) | -26.3% (active) | 7.66% (active) | 15.3% | 2.03% (active) | 34.9% | 22.2% | 73% | 57.4% | 21.9% | 30.8% | -4.55% (active) | 35.7%
7 | C=C(C)[C@@]12OC3(/C=C/C=C/CCCCC)O[C@@H]1[C@@H]1[C@@H]4O[C@]4(CO)[C@@H](O)[C@]4(O)C(=O)C(C)=C[C@H]4[C@@]1(O3)[C@H](C)[C@H]2OC(=O)c1ccccc1 | 80.4% | 67.4% | 16.5% | 39.7% | 47.1% | 42.9% | 69.8% | -47.2% (active) | -7.45% (active) | 45.8% | 31.2% | 67.2% | 66.4% | 82.6% | 107% | 72.2% | 102% | 52.3% | 61.6% | 4% (active)
8 | CC12CCC(O)CC1=CCC1C2CCC2(C)C(O)CCC12 (stereo not given) | 110% | 71.9% | 105% | 98.5% | 105% | 107% | 93.2% | 81.1% | 115% | 94.9% | 114% | 106% | 94.6% | 112% | 97.3% | 110% | 118% | 113% | 104% | 105%
9 | CC[C@H](C)[C@H](NC(=O)[C@H]1CCCCN1C)C(=O)N(C)[C@H](C[C@@H](OC(C)=O)c1nc(C(=O)NC23CC(C(=O)OC)(C2)C3)cs1)C(C)C | 29.5% | 34.3% | 32.7% | 33.1% | 15.7% | 11.6% | 26.5% | -7.99% (active) | -37.2% (active) | 1.09% (active) | 6.06% (active) | 0.833% (active) | 25.6% | 18.6% | 53.7% | 42.7% | 24.4% | 32% | -18.6% (active) | 27.5%
10 | C[N+]12CN3CN(CN(C3)C1)C2 | 96.2% | 96.4% | 112% | 95.5% | 128% | 108% | 83.6% | 109% | 142% | 73.8% | 123% | 138% | 88% | 100% | 82.7% | 105% | 118% | 91.2% | 115% | 98%
11 | O=C(CC1(O)C(=O)Nc2ccccc21)c1ccc(C(=O)NCC2CCC3(CC2)OOC2(CCCCC2)OO3)cc1 (stereo not given) | 70.7% | 58.3% | 74.4% | -77.2% (active) | 104% | 60.1% | 39.5% | 93.7% | 31.7% | 7.85% (active) | 58.4% | 10.8% | 48.1% | 45.3% | 106% | 71.9% | 81.2% | 41% | 74.1% | 91.9%
12 | Nc1ccc2c(c1)oc1ccccc12 | 102% | 83.5% | 94.6% | 69.3% | 135% | 102% | 82.5% | 103% | 78.3% | 55.6% | 85% | 91% | 79.3% | 107% | 98.3% | 103% | 115% | 110% | 103% | 104%
13 | CC[C@H](C)[C@H](NC(=O)C12C3C4C1C1C2C3C41NC)C(=O)N(C)[C@H](C[C@@H](OC(C)=O)c1nc(C(=O)N[C@@H](Cc2ccccc2)C[C@H](C)C(=O)OC)cs1)C(C)C (stereo not given in full) | 43% | 40.7% | 36.5% | 51.1% | 41.9% | 40.8% | 40.5% | -12.6% (active) | -14.6% (active) | 13.2% | 24.9% | 20% | 3.54% (active) | 20.4% | 43.5% | 45.5% | 17.1% | 36.9% | -28.1% (active) | 13%
14 | O=C([O][Hg][CH2]C1OCCOC1[CH2][Hg][O]C(=O)c1ccccc1)c1ccccc1 (stereo not given) | 95.4% | 123% | 76.2% | -94.8% (active) | -99.5% (active) | -99.5% (active) | -94.7% (active) | 132% | -24.7% (active) | -15.8% (active) | -8.85% (active) | 2.54% (active) | 12.3% | 90% | 112% | -89.2% (active) | 122% | 46.3% | -98.2% (active) | 113%
15 | CNC(=O)Oc1cccc(C(F)(F)F)c1 | 106% | 139% | 93.7% | 96.3% | 105% | 114% | 117% | 106% | 114% | 90.6% | 97.1% | 111% | 87.4% | 87.6% | 114% | 114% | 108% | 120% | 125% | 121%
